# POLK inh: qHTS for Inhibitors of Polymerase Kappa. AID 588579, 2011. purified Pol kappa, fluorescent DNA synthesis assay, 10 min. 0.53% of 400,000 active. DNA polymerase kappa (Homo sapiens), Q9UBT6. Potency, µM (titrated, usually from 107 µM), without a hit: at the top dose activity, negative = inhibition, most hits filed as inhibitors; note: potency is the fitted concentration of half-maximal effect; % is set by controls: 0 for no effect and ±100 for the full control effect
#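 Readout: fluorescence, taken kinetically at 0 and 10 min. Conditions: 10 nM Pol kappa, 15 min RT compound preincubation, 50 nM substrate final. Controls: enzyme-free buffer wells.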
# ALOX12 inh: Primary qHTS assay for inhibitors of human arachidonate 12S-lipoxygenase (ALOX12): Round 2; Polyunsaturated fatty acid lipoxygenase ALOX12 (Homo sapiens), P18054; purified 12hLO, xylenol orange hydroperoxide absorbance; Potency, µM (titrated, usually from 108 µM), for inactives: top-dose activity change, negative = inhibition, hits mostly inhibitors; 1.1% of 580,000 active; AID 1671190, 2021; note: potency is the fitted concentration of half-maximal effect; % is set by controls: 0 for no effect and ±100 for the full control effect
# Target sequence (P18054 whole entry, looked up): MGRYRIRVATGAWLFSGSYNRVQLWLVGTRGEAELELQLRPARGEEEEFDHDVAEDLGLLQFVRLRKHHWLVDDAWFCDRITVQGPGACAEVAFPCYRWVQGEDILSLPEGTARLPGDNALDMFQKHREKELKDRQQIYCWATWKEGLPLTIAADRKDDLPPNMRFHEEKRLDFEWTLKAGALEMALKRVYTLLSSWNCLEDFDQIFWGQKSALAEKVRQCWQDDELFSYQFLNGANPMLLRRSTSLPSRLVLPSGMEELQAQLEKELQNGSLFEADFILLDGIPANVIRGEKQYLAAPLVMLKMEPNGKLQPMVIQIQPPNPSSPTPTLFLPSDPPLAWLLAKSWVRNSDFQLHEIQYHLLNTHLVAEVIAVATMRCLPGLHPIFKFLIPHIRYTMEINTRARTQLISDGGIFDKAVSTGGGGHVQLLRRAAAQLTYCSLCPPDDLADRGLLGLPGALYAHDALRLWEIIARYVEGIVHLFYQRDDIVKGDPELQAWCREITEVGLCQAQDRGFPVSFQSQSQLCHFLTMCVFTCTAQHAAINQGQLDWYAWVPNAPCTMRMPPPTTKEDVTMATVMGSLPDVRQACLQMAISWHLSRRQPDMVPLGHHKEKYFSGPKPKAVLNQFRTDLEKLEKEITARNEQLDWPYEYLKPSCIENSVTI
#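 Purified human 12hLO at 150 nM in 25 mM Hepes, 0.01% Triton X-100, pH 7.0, preincubated 15 min at room temperature with compound. Reaction started with 40 uM arachidonic acid, 30 min at room temperature. Hydroperoxide measured by Fe-xylenol orange, 573/405 nm absorbance ratio.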
# Pol eta inh: qHTS for Inhibitors of Polymerase Eta; DNA polymerase eta (Homo sapiens), Q9Y253; AID 588591, 2011; 1.2% of 390,000 active; Potency, µM (top dose mostly 114 µM), inactives show top-dose activity change, negative = inhibition, most hits filed as inhibitors; recombinant Pol eta, fluorescent DNA replication assay; note: potency is the fitted concentration of half-maximal effect; % is set by controls: 0 for no effect and ±100 for the full control effect
#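 Pol eta at 10 nM preincubated with compounds 15 min at room temperature; reaction started with fluorescent substrate (50 nM final) and read kinetically at 0 and 10 min.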
# PI5P4Ka inh: qHTS for Inhibitors of phosphatidylinositol 5-phosphate 4-kinase (PI5P4K). 1.2% of 330,000 active. PI5P4Kalpha enzyme, ADP-Glo luminescence, 60 min; stronger effect = lower value. max response, %; active = max response of -50% or lower; inconclusive = between -30% and -50%; inactive = -30% or higher; note: value at the top dose of about 77 µM; % is set by controls: 0 for no effect and ±100 for the full control effect
#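 ADP-Glo luminescence end-point after a 60 min room-temperature kinase reaction. PI5P4Kalpha and substrate in HEPES pH 7.4 buffer with EGTA, 0.1% CHAPS and 5% DMSO; ATP at 5 microM final.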
# POLB inh: qHTS Assay for Inhibitors of DNA Polymerase Beta; Pol beta primer extension/strand displacement, fluorescence kinetic; P06746; AID 485314, 2010; 1.3% of 340,000 active; Potency, µM (series often up to 114 µM), without a hit: top-dose activity change, negative = inhibition, usual class: inhibitors; note: potency is the fitted concentration of half-maximal effect; % is set by controls: 0 for no effect and ±100 for the full control effect
#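 Curves were derived by four-parameter Hill fits of normalized qHTS data. The kinetic fluorescent primer-extension read was taken at 0 and 10 min after 50 nM substrate, following a 15 min room-temperature preincubation of 10 nM enzyme with compounds.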
# Pol iota inh: qHTS for Inhibitors of Polymerase Iota; DNA polymerase iota (Homo sapiens), Q9UNA4; Pol iota fluorescent replication assay, 10 min; Potency, µM (highest dose often 115 µM), for inactives: at the top dose activity, negative = inhibition, actives largely listed as inhibitors; 1% of 390,000 active; note: potency is the fitted concentration of half-maximal effect
#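 Fluorescent replication assay read twice, at 0 min and 10 min after adding 50 nM (final) substrate. Enzyme (10 nM) and compounds were first incubated 15 min at room temperature; enzyme-free buffer wells were negative controls.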
# Starred values were filed as active, the others as inactive; ? = inconclusive; nt = no result given; ! = not confirmed by another sample; [ ] = dose if it differs, or a comment. This is a sample that favours compounds with a hit; in the whole collection about 2.9% have one here. Unless noted, calls come from the whole dose curve; as a rule, active = well fitted inhibition curve with a large enough effect; inconclusive = small, poorly fitted or top-dose-only effect, or another doubt; inactive = no such curve, though single readings can be large or run the other way.
SMILES,POLK inh,ALOX12 inh,Pol eta inh,PI5P4Ka inh,POLB inh,Pol iota inh
O=C(NCc1ccccc1Cl)C(=O)Nc1ccc2cc[nH]c2c1,nt,6%,nt,nt,nt,nt
CC(C)Sc1nc2c(c(=O)n(C)c(=O)n2C)n1Cc1ccccc1,nt,2%,nt,nt,nt,nt
COc1ccccc1CNc1nc(Nc2ccccc2OC)c2sccc2n1,nt,nt,nt,2,nt,nt
O=S(=O)(c1cccc(F)c1)N1CCC2(CC1)CC(Cc1nc(C3CC3)no1)CCO2 (configuration not stated),nt,22%,nt,nt,nt,nt
CC(=O)c1ccc(NC(=O)CN2CCN(c3ccccc3)CC2)cc1,9%,11µM*,6%,3,45%,6%
CCCn1nnc(NC(=S)NC(=O)/C=C/c2ccco2)n1,50µM*,?,?,-63*,?,?
COc1cc(/C=C(/C#N)C(=O)Nc2ccccc2)ccc1OCc1ccc(C(=O)O)cc1,-4%,-14%,79µM*,1,-4%,0%
Cc1ccc(NC(=O)c2ccccc2O)cc1,4%,0%,-15%,2,6%,-6%
COc1ccc2ccc(OCc3cccc(C#N)c3)cc2c1,nt,10%,nt,nt,nt,nt
O=C(Nc1ccc2c(c1)OCO2)c1cc2ncc(Br)cn2n1,-41%,?,3.5µM*,?,28µM*,?
COc1ccc(N2CCc3c(C)nc4c(OC)cc(OC)cc4c32)cc1,-2%,39%,-3%,0,40µM*,25%
Cc1cccc2cc3c(nc12)SC(=NCC1CCCO1)N(Cc1ccco1)C3 (configuration not stated),?,nt,45µM*,-55*,-29%,?
Cc1ccc(-c2nc(CCN3C(=O)c4ccccc4C3=O)cs2)cc1,-10%,-11%,-4%,nt,38%,-7%
O=C(Nc1n[nH]c(=S)s1)c1ccco1,56µM*,?,-3%,-61*,6%,?
Cc1ccc(-c2csc(N3N=C(c4ccccc4)/C(=C\c4ccc(N(C)C)cc4)C3=O)n2)cc1,nt,nt,nt,nt,50µM*,nt
CCC(C)Nc1ccc(NC(C)CC)cc1 (configuration not stated),2.5µM*!,nt,-12%,-26,nt,4%
Oc1c(Cl)cc(Cl)cc1C=Nc1ccc(Br)cc1,-10%,367%,?,-55*,5%,-4%
COCc1n[nH]c(=S)n1Cc1ccc(Cl)cc1,nt,16µM*,nt,nt,nt,nt
NS(=O)(=O)c1ccc(N2N=C(c3ccccc3)CCC2=O)cc1,nt,-2%,nt,nt,nt,nt
COc1ccc(S(=O)(=O)c2nc(-c3ccc(F)cc3)oc2N2CCOCC2)cc1,nt,-6%,nt,nt,nt,nt
Nc1nc2c(s1)C(c1c(Cl)cccc1Cl)CC(=O)N2 (configuration not stated),nt,14µM*,nt,nt,nt,nt
C=CCOc1ccc(C(=O)Nc2cccc(F)c2)cc1,nt,24%,nt,nt,nt,nt
O=C(CC(=O)c1cc(Cl)ccc1O)c1ccccc1,-2%,-7%,-11%,nt,-11%,12%
COc1cc2c(cc1OC)-c1c(oc3cc(O)cc(O)c3c1=O)CO2,32µM*,nt,nt,nt,nt,nt
Cc1cccc2cc(-c3nc4ccc(C(=O)O)cc4[nH]3)c(=O)oc12,?,nt,22µM*,-12,?,?
SMILES,POLK inh,ALOX12 inh,Pol eta inh,PI5P4Ka inh,POLB inh,Pol iota inh
CCOC1=CC2=C(C(=O)C(Cl)=CC2=O)[C@@H]2CN(S(=O)(=O)c3ccc(C)cc3)[C@@H](c3ccccc3)[C@H]12,nt,0.89µM*,nt,-107*,nt,nt
CCOC(=O)N1CCC(NC(=O)c2cccc3c2C(=O)N(c2ccc(OC)cc2)C3)CC1,50µM*,25%,18µM*,?,10µM*,?
O=C(N/N=C1\C(=O)c2cccc3cccc1c23)c1ccc(O)cc1,-9%,0%,?,-22,5.6µM*,183%
CN(Cc1cccc(Cl)c1)C(=O)C1CCN(c2ccc(C(F)(F)F)cn2)CC1,nt,4%,nt,nt,nt,nt
COc1ccc(C(=O)NC(=S)Nc2ccc(CN3CCOCC3)cc2)cc1Cl,-14%,32µM*,-2%,6,0%,38%
CCCCn1c(-c2ccc(OC)cc2)nc2c(=O)n(C)c(=O)[nH]c21,-3%,?,-11%,?,22%,-6%
COC(=O)c1cccc(CNC(=O)c2ccccc2C(=O)O)c1,nt,-23%,nt,nt,nt,nt
O=C(COC(=O)c1ccc([N+](=O)[O-])s1)NCc1ccccc1,-22%,-15%,?,2,13µM*,?
CCC(=O)NCCNC(=O)c1cc(-c2ccccc2)nc2ccccc12,nt,-9%,nt,nt,nt,nt
CC(=O)NC(c1cccs1)c1cc(F)c2cccnc2c1O (configuration not stated),1%,?,-20%,nt,nt,86%
CCC(C)c1ccc(OCC(=O)Nc2ccc3c(c2)C(=O)NC3=O)cc1 (configuration not stated),3%,10%,-13%,4,35µM*,17%
Cc1ccc(NC(=O)/C(C#N)=C/c2ccc(-c3ccc(Cl)c(C(=O)O)c3)o2)cc1C,?,-26%,-9%,nt,-21%,-23%
Cc1coc2cc3oc(=O)c(CCC(=O)NCCN4CCOCC4)c(C)c3cc12,?,0%,-6%,-7,-2%,89µM*
COCCN(C(=O)CCc1ccsc1)C1CC1,nt,2%,nt,nt,nt,nt
CCOc1ccccc1NC(=O)c1cc2cc3cc(C)ccc3nc2s1,-4%[60.1 µM],-29%,-12%,nt,-21%,5%
O=C(NC(=S)Nc1ccc2c(c1)OCCO2)c1cccc(Br)c1,-1%,28µM*,-26%,-3,-3%,5%
CCOC(=O)c1c(C)[nH]c(C)c1S(=O)(=O)N(C)CC(=O)Nc1ccccc1F,45µM*,-7%,-9%,-2,-1%,50µM*
C/C(=N\NC(=O)c1ccc(-c2ccccc2)cc1)C1C(=O)c2ccccc2C1=O,-5%,0%,32µM*,-18,-9%,?
CCC1(c2ccccc2)NC(=O)N(NC(=O)c2nn(-c3ccccc3)c(=O)c3ccccc23)C1=O (configuration not stated),nt,26%,nt,nt,nt,nt
Cc1cc(OCC(O)CN2CCN(c3cccc(Cl)c3)CC2)ccc1Cl (configuration not stated),-11%,40µM*,-22%,nt,-14%,-7%
C[N+]1(CC(=O)NNc2c3ccccc3nc3ccccc23)CCOCC1,nt,-17%,nt,nt,25µM*,nt
O=C(CSc1n[nH]c(=O)[nH]c1=O)Nc1ccc(C(=O)O)cc1,-1%,-5%,-20%,-64*,4%,30%

# Screens (PubChem BioAssay)
